Here are results for 22 compounds from PubChem BioAssay (NCATS).

“And” between values parts separate entries of the source, which are not always exact repeats. Identical values can stand only once. Inconclusive results are not listed. Some structures have more than one record in an assay (separate samples or runs), and their calls can disagree. The source made the active and inactive calls. Unless noted, the call rests on the fitted dose curve; in most records, active means well fitted activation curve with a large enough effect; inconclusive means small, poorly fitted or top-dose-only effect; inactive means flat fitted curve, though single readings scatter.

Assay [1] is described as follows: qHTS assay for small molecule agonists of the antioxidant response element (ARE) signaling pathway (AID 651741; active means well fitted activation curve with a large enough effect in the signal ratio; the % refers to the signal ratio; further: potency means the concentration at half of the fitted maximal effect; on activation: % of control where 0% means no effect). In short, it runs like this: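 ARE-bla HepG2 cells (beta-lactamase reporter under ARE control) were plated at 2,000 cells/well, preincubated 5 h at 37 C/5% CO2, then treated with DMSO-dissolved compounds for 16 h at 37 C; LiveBLAzer B/G FRET substrate added, fluorescence read after 2 h at room temperature.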
(qHTS replaces the single test concentration by a dilution series.)

The nature of assay [2]: qHTS assay for small molecule activators of the p53 signaling pathway (AID 651743; active means well fitted activation curve with a large enough effect in the signal ratio, not every such curve was filed as active; the % refers to the signal ratio; further: series mostly up to about 92 µM; % of control where 0% means no effect). The settings on record: HCT-116 p53RE-bla, beta-lactamase FRET ratio, 16 h; activation: stronger effect = higher value. In short, it runs like this: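 p53RE-bla HCT-116 cells with a stably integrated beta-lactamase reporter under p53 response elements were plated, rested 5 hours at 37 C/5% CO2, then exposed to compounds in DMSO for 16 hours at 37 C. LiveBLAzer B/G FRET substrate was read after 2 hours at room temperature.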

Assay [3] in a line: qHTS assay for environmental chemicals that activate the Aryl hydrocarbon Receptor (AhR) signaling pathway (AID 651777). Further: nearly all actives have a fitted effect of over 15% in size. Further: potency means the concentration at half of the fitted maximal effect. On activation: % of control where 0% means no effect. The settings on record: 1A2-DRE human hepatoma cells, luciferase, 24 h; activation: stronger effect = higher value. In short, it runs like this:
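Induction of CYP1A2 transcription through AhR is detected by luciferase in 1A2-DRE hepatoma cells. Compounds or DMSO act for 24 hr at 37 C before a 30 min One-Glo step at room temperature.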

In assay [4] the target is Tumor necrosis factor (Homo sapiens) (UniProt P01375). The experiment in a line: qHTS assay to identify small molecules that stimulate Tumor Necrosis Factor-alpha (TNF-alpha) secretion (AID 651757; active means well fitted curve in the direction sought with a large enough effect in the signal ratio; the % refers to the signal ratio; further: 0% is about no effect). In short, it runs like this: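 THP-1 cells were exposed to compounds for 17 hrs at 37 C, after which secreted TNF-alpha was measured by homogeneous HTRF (TR-FRET) using cryptate- and XL665-labeled anti-TNF-alpha antibodies, read after 3 hr at room temperature.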
Chain of Tumor necrosis factor (Homo sapiens) (P01375 whole entry, looked up): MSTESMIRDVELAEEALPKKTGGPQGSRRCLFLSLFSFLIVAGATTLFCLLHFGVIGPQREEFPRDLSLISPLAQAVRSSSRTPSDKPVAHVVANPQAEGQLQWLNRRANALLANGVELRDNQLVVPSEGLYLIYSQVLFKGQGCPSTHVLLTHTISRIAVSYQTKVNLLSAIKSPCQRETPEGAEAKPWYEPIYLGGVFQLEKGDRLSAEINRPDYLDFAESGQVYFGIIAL

A short description of assay [5]: qHTS assay for small molecule disruptors of the mitochondrial membrane potential - 1 hr assay (AID 651754; calls by dose curve; further: nearly all actives have a fitted effect of over 35% in size; further: potency means the concentration at half of the fitted maximal effect). In short, it runs like this: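 HepG2 cells, attached overnight at 37C, were exposed to compound or DMSO vehicle for 1 hr at 37C, 5% CO2, then stained with Mito-MPS dye for 30 min. Red aggregate versus green monomer fluorescence reports membrane potential.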

A short description of assay [6]: qHTS assay for small molecule disruptors of the mitochondrial membrane potential - 5 hr assay (AID 651755; calls by dose curve; further: nearly all actives have a fitted effect of over 40% in size; further: potency means the concentration at half of the fitted maximal effect). An outline of the steps:
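HepG2 cells, attached overnight at 37C, were exposed to compound or DMSO for 5 hr at 37C, 5% CO2. Mito-MPS dye was then added for 30 min, and fluorescence read at 490/535 nm (monomers) and 540/590 nm (aggregates).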

The nature of assay [7]: qHTS assay for small molecule activators of the nuclear factor-kappa B (NF-kB) signaling pathway (AID 651749; active means well fitted activation curve with a large enough effect in the signal ratio; the % refers to the signal ratio; further: series mostly up to about 77 µM; % of control where 0% means no effect). The settings on record: NF-kB-bla ME-180 cells, beta-lactamase FRET ratio, 16 h; stronger effect = higher value. In short, it runs like this:
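ME-180 cells stably carrying a beta-lactamase reporter under an NF-kB response element were exposed to compound or DMSO vehicle for 16 hr at 37C, 5% CO2. Pathway activation was read by FRET, since reporter expression disrupts FRET.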

A short description of assay [8]: qHTS assay to identify small molecules that stimulate interleukin-8 (IL-8) secretion (AID 651758; active means well fitted activation curve with a large enough effect in the signal ratio; the % refers to the signal ratio; further: 0% is about no effect). An outline of the steps:
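THP-1, 2000 cells/well; cpd 16 h, 37 C; add cryptate + XL665 anti-IL-8 Abs; RT 1-3 h; TR-FRET read.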

For the compound `O=S(=O)(O)C(F)(F)C(F)(F)C(F)(F)C(F)(F)C(F)(F)C(F)(F)C(F)(F)C(F)(F)F`, in assay [1], the Potency entry was “inactive”. The activation in assay [2] was -2.58% (inactive) and 0.715% (inactive); in assay [3] it was 1.49% (inactive) and 0.543% (inactive).

`O=C(O)C(Cl)Cl`: the Potency result in assay [1] was “inactive”. In addition, the result in assay [4] was inactive. Moreover, the activation in assay [3] was 3.85% (inactive) and 0.254% (inactive).

Turning to `Nc1cccc2c(N)cccc12`, the Potency in assay [1] is 27.3 µM (active); in assay [5], 2.98 µM (active); in assay [6], 5.96 µM (active); in assay [3], 25.1 µM (active).

For the compound `CCOCCOC(C)=O`, in assay [1], the Potency result was “inactive”. In addition, the results for the activation in assay [2] and in assay [3] were -0.566% (inactive) and -0.221% (inactive), respectively. Moreover, the result in assay [4] was inactive.

On to `Nc1ccc([N+](=O)[O-])cc1O`, for which the Potency in assay [1] is 13.3 µM (active) and 15.4 µM (active); in assay [6] it was 37.6 µM (active).

As to `Cc1cc(O)ccc1Cl`, the activation in assay [2] was -0.548% (inactive); in assay [7] it was -0.28% (inactive); in assay [3] it was -0.735% (inactive). For the same compound, the Potency result in assay [5] and in assay [6] was “inactive” each time. Also, the compound was classed as inactive in assay [4].

In the case of `COCCOCCO`, the Potency result in assay [1] is “inactive”. Also, the activation was -0.521% (inactive) and -1.09% (inactive) in assay [7]; -0.559% (inactive) and 0.0587% (inactive) in assay [3].

Turning to `O=S(=O)(O)C(F)(F)C(F)(F)C(F)(F)C(F)(F)F`, the Potency in assay [1] is 30.6 µM (active) and inactive. The activation in assay [2] was -0.542% (inactive) and -4.63% (inactive); in assay [7], -0.249% (inactive) and 0.21% (inactive); in assay [3] it was 1.87% (inactive) and 3.11% (inactive).

As for `OCCCBr`, the activation is 1.31% (inactive) in assay [2], -0.539% (inactive) in assay [7] and 1.3% (inactive) in assay [3]. Moreover, the result in assay [4] was inactive.

Take `CCO/N=C(\CC)C1=C(O)CC(c2c(C)cc(C)cc2C)CC1=O` (centres undefined): the activation in assay [2] was 0.237% (inactive); in assay [7], 0.436% (inactive); in assay [3] it was -2.09% (inactive).

`O=[N+]([O-])c1c(Cl)c(Cl)cc(Cl)c1Cl`: the activation in assay [2] was -1.29% (inactive); in assay [7], -0.885% (inactive); in assay [3] it was 4.33% (inactive). In addition, the Potency result in assay [5] and in assay [6] was “inactive” throughout. For the same compound, the compound was classed as inactive in assay [4] and in assay [8].

For the compound `O=C(Nc1ccccc1-c1ccc(Cl)cc1)c1cccnc1Cl`, the values for the activation in assay [2], in assay [7] and in assay [3] were -6.13% (inactive), 0.368% (inactive) and 0.984% (inactive), respectively.

For the compound `C=CCC1=C(C)C(OC(=O)C2C(C=C(C)C)C2(C)C)CC1=O` (centres undefined), the activation in assay [2] was 1.22% (inactive); in assay [7], 0.983% (inactive) and 2.07% (inactive); in assay [3], 0.269% (inactive) and 0.976% (inactive).

On to `O=C(O)CCCOc1ccc(Cl)cc1Cl`, for which the activation in assay [2] is 3.34% (inactive); in assay [3] it was 4.85% (inactive).

With `CC(C)(c1ccc(O)cc1)c1ccc(O)cc1`, the Potency in assay [1] was 42.2 µM (active) and 47.3 µM (active) and 30.6 µM (active); in assay [5], 26.6 µM (active) and 13.3 µM (active); in assay [6], 33.5 µM (active).

With `CCCCCCCCCCCCCCCC[N+](C)(C)C`, the activation was 1.41% (inactive) in assay [7]; 0.975% (inactive) and 0.339% (inactive) in assay [3].

As for `CCCCC(CC)COC(=O)c1ccccc1C(=O)OCC(CC)CCCC` (centres undefined), the activation in assay [2] is -3.4% (inactive) and 2.22% (inactive); in assay [7], 0.371% (inactive) and -1.46% (inactive); in assay [3], -0.0838% (inactive) and 0.859% (inactive). In addition, the Potency entry in assay [5] and in assay [6] was “inactive” in each case. In assay [4], the call was inactive.

In the case of `Nc1ccc(Sc2ccc(N)cc2)cc1`, the Potency result in assay [5] and in assay [6] was “inactive” throughout. Also, the activation in assay [3] is 6.89% (inactive) and 6.82% (inactive).

As to `CCCN(CCC)c1c([N+](=O)[O-])cc(S(N)(=O)=O)cc1[N+](=O)[O-]`, in assay [1], the Potency was 61.1 µM (active). The activation is -2.96% (inactive) in assay [7] and -1.72% (inactive) in assay [3].

For the compound `O=C(O)c1cc(Oc2ccc(C(F)(F)F)cc2Cl)ccc1[N+](=O)[O-]`, in assay [1], the Potency result is “inactive”. Further, the figures for the activation in assay [7] and in assay [3] were -1.27% (inactive) and 2.44% (inactive), respectively.

Consider `O=C(O)COc1nc(Cl)c(Cl)cc1Cl`, for which the figures for the activation in assay [2], in assay [7] and in assay [3] were 1.93% (inactive), 0.434% (inactive) and 0.732% (inactive), respectively.

As for `CCOP(=O)(NC(C)C)Oc1ccc(SC)c(C)c1` (centres undefined), the activation is -4.79% (inactive) and -0.487% (inactive) in assay [2]; -0.0757% (inactive) and -0.702% (inactive) in assay [7]; 4% (inactive) and 2.89% (inactive) in assay [3]. The outcome in assay [4] and in assay [8] was inactive.
